# Measurements as given in PubChem BioAssay (NCI).
# The panel holds about 79,000 compounds, 15% with a hit somewhere; the sample as a whole holds those more often. Values without a mark were called inactive. Activity calls are given as the source filed them. Rule as the data show it: active = growth inhibition above about 70%; inactive = the rest.
# Assay: NCI Yeast Anticancer Drug Screen. Data for the rad14 strain (AID 159);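 also: 0% = growth of vehicle-treated control cultures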
# Details: S. cerevisiae rad14 strain growth inhibition, active compounds read high
# Description: Growth inhibition of yeast strains with defined genetic alterations is measured as a screen for potential anti-cancer activity. Selected strains with alterations in DNA damage repair or cell cycle control were exposed to compounds and growth inhibition was measured relative to vehicle treated controls. The strain used in this assay is rad14
Compound,growth inhibition (at 1.2 µM),growth inhibition (at 3.7 µM),growth inhibition (at 11.0 µM),growth inhibition (at 33.0 µM),growth inhibition (at 100.0 µM)
O=[N+]([O-])c1ccc2c(c1)/C(=N/N=C1c3ccccc3Cc3ccccc31)c1cc([N+](=O)[O-])cc([N+](=O)[O-])c1-2,16%,53%,98% (active),99% (active),95% (active)
Cn1c(=O)c2c(nc(N)n2C2OC(CO)C(O)C2O)n(C)c1=O (stereo not given),-4%,-4%,-6%,-7%,0%
CC(C)(C)C1=CC(=CC=C2C=CN(CCCCCCCCCCCO)C=C2)C=C(C(C)(C)C)C1=O,-4%,23%,99% (active),99% (active),98% (active)
O=C(O)c1ccc(N2C(=O)C=CC2=O)cc1,-3%,-6%,3%,12%,38%
CCC(C)NC1=NCC(C)S1 (stereo not given),-17%,-15%,-22%,-21%,-25%
Cc1cc(S(=O)(=O)Nc2nnc3cnc4ccccc4n23)c(S)cc1Cl,-1%,3%,9%,21%,40%
Nc1ncc(-c2ccc(Br)cc2)s1,-25%,-8%,-1%,93% (active),97% (active)
CN(C)c1ccc2c(SCC(=O)OCC(=O)[C@@]3(O)CC[C@H]4[C@@H]5CCC6=CC(=O)C=C[C@]6(C)[C@H]5C(=O)C[C@@]43C)c3ccc(N(C)C)cc3nc2c1,-12%,-22%,66%,90% (active),88% (active)
